The results in this text go back to PubChem BioAssay (EPA / NIEHS).

Test [1] is described as follows: ATG_E_Box_CIS: Attagene CIS-FACTORIAL HepG2 Assay for human Enhancer Box (E-box) (AID 2282936). The note with it: HepG2 E-box cis-reporter transcription, actives raise or lower the signal. In short, it runs like this:
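E-box-driven reporter transcripts measured in transiently transfected HepG2 after 24 h exposure: RNA reverse-transcribed, PCR-amplified, fluorescently labelled, digested and resolved by capillary electrophoresis. Gain or loss relative to DMSO.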

Test [2] in a line: ATG_M_61_CIS: Attagene CIS-FACTORIAL HepG2 Assay for M61 Transcription Factor (Internal Marker) (AID 2282937). The note with it: HepG2 Attagene CIS-FACTORIAL M61 internal marker reporter; actives raise or lower the signal. In short, it runs like this:
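Human liver HepG2, transient MRTU transfection (cis promoter elements), 24 h compound. Total RNA → oligo(dT) RT → PCR → FAM label → HpaI → CE. Internal background marker; bidirectional fitting, DMSO = baseline.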

Test [3] can be described thus: ATG_EGR_CIS: Attagene CIS-FACTORIAL HepG2 Assay for human Early Growth Response 1 (EGR1) (AID 2282938). The note with it: HepG2 Attagene CIS-FACTORIAL EGR reporter mRNA; actives raise or lower the signal. In short, it runs like this:
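Transient transfection of human HepG2 with multiple cis-regulated reporter units, chemical exposure 24 h, total RNA isolated. Reverse transcription, PCR, fluorescent labelling and capillary electrophoresis quantify reporter transcripts; activity fitted bidirectionally against DMSO.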

Test [4] is described as follows: ATG_M_19_CIS: Attagene CIS-FACTORIAL HepG2 Assay for M19 Transcription Factor (Internal Marker) (AID 2282939). The note with it: HepG2 Attagene CIS-FACTORIAL M19 internal marker reporter; actives raise or lower the signal. The method in brief:
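HepG2 cells transiently transfected with cis-regulated multiplexed reporter units, dosed 24 h. Reporter mRNA quantified by RT-PCR and capillary electrophoresis; internal background marker fitted bidirectionally versus DMSO.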

The nature of test [5]: ATG_ERE_CIS: Attagene CIS-FACTORIAL HepG2 Assay for Estrogen Response Element (ERE) (AID 2282940). The conditions noted are these: HepG2 ERE cis-reporter, Attagene RNA transcript; actives raise or lower the signal. The method in brief:
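HepG2 cells transiently transfected with multiplexed cis-element reporter units, measuring endogenous transcription factor activity; ERE reporter mRNA quantified after 24 h exposure by RT-PCR, fluorescent labelling, HpaI digestion and capillary electrophoresis. Bidirectional change versus DMSO.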

A short description of test [6]: ATG_Ets_CIS: Attagene CIS-FACTORIAL HepG2 Assay for human Erythroblast Transformation Specific (ETS) (AID 2282941). The conditions noted are these: HepG2 ETS cis-reporter transcription, actives raise or lower the signal. The method in brief:
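Multiplexed reporter transcript profiling: HepG2, 24 h treatment, total RNA to cDNA, PCR, 6-FAM labelling, HpaI cut, capillary electrophoresis. Gain- or loss-of-signal fitted against DMSO.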

Test [7] concerns the target Hepatocyte nuclear factor 3-beta (Homo sapiens) (UniProt Q9Y261). Put plainly: ATG_FoxA2_CIS: Attagene CIS-FACTORIAL HepG2 Assay for human Forkhead box A2 (FOXA2) (AID 2282942). The conditions noted are these: HepG2 cis-reporter transcription factor activity, 24 h; actives raise or lower the signal. The method in brief: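 Transient MRTU transfection of HepG2 liver cells; 24 h treatment; total RNA → oligo(dT) RT → PCR → FAM primer extension → HpaI cut → CE. Bidirectional fit vs DMSO.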

A short description of test [8]: ATG_FoxO_CIS: Attagene CIS-FACTORIAL HepG2 Assay for human Forkhead box O (FoxO) (AID 2282943). The note with it: HepG2 Attagene cis-reporter, FoxO element, mRNA; actives raise or lower the signal. In short, it runs like this:
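Human hepatoma HepG2 cells carry transiently introduced reporter transcription units controlled by cis promoter elements. Chemical treatment lasted 24 h, and mRNA signal was compared with DMSO.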

Test [9] can be described thus: ATG_GATA_CIS: Attagene CIS-FACTORIAL HepG2 Assay for human GATA Binding Protein (AID 2282944). The note with it: HepG2 GATA cis-element reporter, Attagene multiplex mRNA; actives raise or lower the signal. In short, it runs like this:
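HepG2 cells transiently transfected with multiplexed cis-element reporter units measure endogenous GATA activity; after 24 h compound exposure, reporter mRNA quantified by RT-PCR and capillary electrophoresis. Changes fitted in both directions vs DMSO.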

Test [10] is described as follows: ATG_GLI_CIS: Attagene CIS-FACTORIAL HepG2 Assay for human Zinc Finger Protein GLI1 (AID 2282945). The conditions noted are these: HepG2, Attagene cis-factorial reporter mRNA, GLI element; actives raise or lower the signal. The method in brief: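 Bidirectional curve fits relative to DMSO, using reporter mRNA levels from RT-PCR plus capillary electrophoresis. Cells were HepG2 transiently carrying cis-regulated reporter constructs, harvested 24 h after dosing.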

Test [11] in a line: ATG_GRE_CIS: Attagene CIS-FACTORIAL HepG2 Assay for human Glucocorticoid Response Elements (GRE) (AID 2282947). The note with it: HepG2 GRE cis-reporter, Attagene multiplex mRNA; actives raise or lower the signal. The method in brief: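 Reporter transcripts read by RT-PCR with capillary electrophoresis fluorescence after a 24 h chemical exposure of HepG2 cells transiently transfected with multiple cis-element reporter units. Gain or loss fitted against DMSO.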

The nature of test [12]: ATG_ISRE_CIS: Attagene CIS-FACTORIAL HepG2 Assay for human Interferon Regulatory Factor 1 (IRF1) binding to an Interferon-Stimulated Response Element (ISRE) (AID 2282948). The note with it: HepG2 ISRE cis-reporter (Attagene), mRNA transcription readout; actives raise or lower the signal. In short, it runs like this: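 Signal reflects induction or loss of ISRE-linked reporter mRNA in transiently transfected HepG2 cells after a 24 h treatment, detected by fluorescent RT-PCR fragments on capillary electrophoresis and normalised to DMSO.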

Test [13] in a line: ATG_M_32_CIS: Attagene CIS-FACTORIAL HepG2 Assay for M32 Transcription Factor (Internal Marker) (AID 2282949).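 Also: background control marker of the multiplexed CIS panel rather than a real target.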 The note with it: HepG2 Attagene cis-factorial M32 reporter, mRNA; actives raise or lower the signal. The method in brief:
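HepG2 human liver cells transiently transfected with cis-promoter-driven multiple reporter transcription units, dosed 24 h. Reporter mRNA quantified by RT-PCR, FAM-labelled primer extension, HpaI digest and capillary electrophoresis; bidirectional fit versus DMSO baseline.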

Test [14] in a line: ATG_M_06_CIS: Attagene CIS-FACTORIAL HepG2 Assay for M06 Transcription Factor (Internal Marker) (AID 2282950). The note with it: HepG2 Attagene CIS-FACTORIAL M06 internal marker reporter; actives raise or lower the signal. The method in brief:
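Internal background marker within multiplexed cis-reporter HepG2 system. Cells transiently transfected, dosed 24 h; reporter mRNA measured by RT-PCR, HpaI digestion and capillary electrophoresis. Bidirectional fit relative to DMSO.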

Test [15] deals with Hypoxia-inducible factor 1-alpha (Homo sapiens) (UniProt Q16665). Kind of test: ATG_HIF1a_CIS: Attagene CIS-FACTORIAL HepG2 Assay for human Hypoxia Inducible Factor 1 (HIF1A) (AID 2282951). The note with it: HepG2 Attagene cis-factorial HIF1a reporter transcription; actives raise or lower the signal. In short, it runs like this: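 Transient MRTU transfection of human HepG2 liver cells, 24 h compound treatment, then total RNA isolation, oligo(dT) reverse transcription, PCR amplification, fluorescent labelling and capillary electrophoresis of reporter fragments. Gain or loss relative to DMSO.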
Chain of Hypoxia-inducible factor 1-alpha (Homo sapiens) (Q16665 whole entry, looked up, the tested form may be a part): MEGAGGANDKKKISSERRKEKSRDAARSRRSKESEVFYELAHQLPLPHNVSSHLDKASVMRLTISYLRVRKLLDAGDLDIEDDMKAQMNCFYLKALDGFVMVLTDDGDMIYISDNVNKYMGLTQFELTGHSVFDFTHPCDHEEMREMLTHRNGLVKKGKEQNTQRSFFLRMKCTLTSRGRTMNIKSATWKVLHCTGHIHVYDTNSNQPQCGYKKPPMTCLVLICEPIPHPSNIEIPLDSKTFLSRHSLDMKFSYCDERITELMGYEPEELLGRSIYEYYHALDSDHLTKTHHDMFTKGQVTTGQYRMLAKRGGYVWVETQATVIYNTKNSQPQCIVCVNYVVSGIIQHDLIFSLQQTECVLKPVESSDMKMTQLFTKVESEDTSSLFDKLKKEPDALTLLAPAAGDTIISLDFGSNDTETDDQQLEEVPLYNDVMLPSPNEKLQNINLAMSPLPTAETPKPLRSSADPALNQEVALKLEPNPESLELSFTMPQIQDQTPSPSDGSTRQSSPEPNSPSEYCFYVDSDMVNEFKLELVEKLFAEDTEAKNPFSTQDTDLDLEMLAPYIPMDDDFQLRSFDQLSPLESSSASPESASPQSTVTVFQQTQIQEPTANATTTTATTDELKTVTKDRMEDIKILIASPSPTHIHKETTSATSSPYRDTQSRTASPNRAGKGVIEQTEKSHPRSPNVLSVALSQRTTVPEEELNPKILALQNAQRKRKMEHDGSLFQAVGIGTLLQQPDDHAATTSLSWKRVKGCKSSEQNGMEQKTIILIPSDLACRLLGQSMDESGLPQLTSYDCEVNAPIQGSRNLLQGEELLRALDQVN

Test [16] has as its target Hepatocyte nuclear factor 6 (Homo sapiens) (UniProt Q9UBC0). Kind of test: ATG_HNF6_CIS: Attagene CIS-FACTORIAL HepG2 Assay for human Hepatocyte Nuclear Factor 6 (HNF6) (AID 2282952). The conditions noted are these: HepG2 Attagene cis-factorial HNF6 reporter transcription; actives raise or lower the signal. In short, it runs like this: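 Endogenous factor activity read in transiently transfected HepG2 via promoter-regulated reporter transcripts. RNA harvested 24 h post-dosing, reverse-transcribed, PCR-amplified, FAM-labelled, HpaI-digested and resolved by capillary electrophoresis; fitted in both directions against DMSO.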

The target in test [17] is Heat shock factor protein 1 (Homo sapiens) (UniProt Q00613). Put plainly: ATG_HSE_CIS: Attagene CIS-FACTORIAL HepG2 Assay for human Heat Shock Transcription Factor 1 (HSE) (AID 2282953). The note with it: HepG2 HSE cis-reporter, Attagene RNA transcription; actives raise or lower the signal. In short, it runs like this: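 HepG2 cells transfected with cis-promoter reporter units sensing endogenous transcription factor activity; reporter mRNA quantified 24 h post-dose by RT-PCR and capillary electrophoresis of 6-FAM-labelled products. Bidirectional fitting against DMSO.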
Chain of Heat shock factor protein 1 (Homo sapiens) (Q00613 whole entry, looked up): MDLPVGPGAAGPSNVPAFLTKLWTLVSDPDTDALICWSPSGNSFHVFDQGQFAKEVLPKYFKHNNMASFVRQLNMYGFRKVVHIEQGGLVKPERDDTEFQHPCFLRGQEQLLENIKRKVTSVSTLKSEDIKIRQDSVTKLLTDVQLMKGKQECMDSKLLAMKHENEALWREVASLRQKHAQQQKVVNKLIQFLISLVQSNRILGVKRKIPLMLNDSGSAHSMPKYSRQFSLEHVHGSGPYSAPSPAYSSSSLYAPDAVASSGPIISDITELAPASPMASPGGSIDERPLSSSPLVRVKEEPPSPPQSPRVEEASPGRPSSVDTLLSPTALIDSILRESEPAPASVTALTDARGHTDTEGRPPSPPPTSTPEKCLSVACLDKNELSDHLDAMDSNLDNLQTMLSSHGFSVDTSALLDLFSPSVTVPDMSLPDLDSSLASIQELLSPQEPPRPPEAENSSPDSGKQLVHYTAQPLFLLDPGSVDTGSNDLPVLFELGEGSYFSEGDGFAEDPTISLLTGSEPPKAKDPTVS

Test [18] can be described thus: ATG_MRE_CIS: Attagene CIS-FACTORIAL HepG2 Assay for human Metal Responsive Element (MRE) (AID 2282954). The note with it: HepG2 MRE cis-reporter transcription, Attagene multiplex; actives raise or lower the signal. In short, it runs like this: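 Endogenous MRE-dependent transcription read as reporter mRNA in transiently transfected human HepG2 cells at 24 h. RNA reverse-transcribed, PCR-amplified, labelled and resolved by capillary electrophoresis; gain or loss relative to DMSO.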

Test [19] has as its target Bile acid receptor (Homo sapiens) (UniProt Q96RI1). Put plainly: ATG_IR1_CIS: Attagene CIS-FACTORIAL HepG2 Assay for human Nuclear Receptor Subfamily 1 Group H Member 4 (NR1H4), IR1 submotif (AID 2282946). The note with it: IR1 reporter transcription, actives raise or lower the signal. The method in brief: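 HepG2 cells transiently transfected with multiplexed cis-element reporter units read endogenous transcription factor activity. After 24 h compound exposure, reporter mRNA was quantified by RT-PCR, fluorescent labelling, HpaI digestion and capillary electrophoresis; bidirectional fitting versus DMSO baseline.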

Test [20] is described as follows: ATG_PBREM_CIS: Attagene CIS-FACTORIAL HepG2 Assay for human Phenobarbital-responsive Enhancer Module (PBREM) (AID 2282955). The conditions noted are these: HepG2 PBREM cis-reporter, Attagene multiplexed transcription; actives raise or lower the signal. The method in brief: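 Endogenous transcription factors in human liver HepG2 cells drive a PBREM cis-element reporter, whose transcript level after 24 h treatment is quantified by RT-PCR with capillary electrophoresis; activity fitted in both directions against DMSO.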

Calls of active or inactive are those of the source. The calls were made as follows: active = hit-call score of the fitted dose curve at least 0.9, where 1 is the maximum; inactive = score below 0.9.

Chain of Hepatocyte nuclear factor 6 (Homo sapiens) (Q9UBC0 whole entry, looked up): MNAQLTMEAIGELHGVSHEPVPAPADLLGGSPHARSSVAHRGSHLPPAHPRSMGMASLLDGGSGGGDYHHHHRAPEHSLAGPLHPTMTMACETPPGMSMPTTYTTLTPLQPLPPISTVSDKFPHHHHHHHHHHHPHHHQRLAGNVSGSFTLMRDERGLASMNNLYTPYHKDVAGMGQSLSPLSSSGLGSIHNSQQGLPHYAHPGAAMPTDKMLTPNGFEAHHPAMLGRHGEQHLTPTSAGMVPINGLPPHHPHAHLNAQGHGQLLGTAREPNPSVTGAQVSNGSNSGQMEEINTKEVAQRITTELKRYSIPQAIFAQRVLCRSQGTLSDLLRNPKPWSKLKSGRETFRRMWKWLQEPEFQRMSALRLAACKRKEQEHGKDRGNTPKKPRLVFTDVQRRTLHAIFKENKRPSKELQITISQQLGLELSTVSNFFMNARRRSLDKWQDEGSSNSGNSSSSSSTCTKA
Chain of Hepatocyte nuclear factor 3-beta (Homo sapiens) (Q9Y261 whole entry, looked up): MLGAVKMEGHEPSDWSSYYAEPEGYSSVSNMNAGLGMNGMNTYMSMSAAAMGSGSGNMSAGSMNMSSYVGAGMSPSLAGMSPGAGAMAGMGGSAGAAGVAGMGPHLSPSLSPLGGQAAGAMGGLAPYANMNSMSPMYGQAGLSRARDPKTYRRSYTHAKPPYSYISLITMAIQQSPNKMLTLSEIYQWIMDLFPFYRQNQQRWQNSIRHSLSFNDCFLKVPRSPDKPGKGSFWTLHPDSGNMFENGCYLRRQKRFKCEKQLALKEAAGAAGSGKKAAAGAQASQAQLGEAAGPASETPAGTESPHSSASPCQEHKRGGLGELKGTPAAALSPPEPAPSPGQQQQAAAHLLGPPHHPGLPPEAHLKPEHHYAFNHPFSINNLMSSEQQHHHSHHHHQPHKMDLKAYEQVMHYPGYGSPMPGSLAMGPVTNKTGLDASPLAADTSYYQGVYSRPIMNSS
Chain of Bile acid receptor (Homo sapiens) (Q96RI1 whole entry, looked up): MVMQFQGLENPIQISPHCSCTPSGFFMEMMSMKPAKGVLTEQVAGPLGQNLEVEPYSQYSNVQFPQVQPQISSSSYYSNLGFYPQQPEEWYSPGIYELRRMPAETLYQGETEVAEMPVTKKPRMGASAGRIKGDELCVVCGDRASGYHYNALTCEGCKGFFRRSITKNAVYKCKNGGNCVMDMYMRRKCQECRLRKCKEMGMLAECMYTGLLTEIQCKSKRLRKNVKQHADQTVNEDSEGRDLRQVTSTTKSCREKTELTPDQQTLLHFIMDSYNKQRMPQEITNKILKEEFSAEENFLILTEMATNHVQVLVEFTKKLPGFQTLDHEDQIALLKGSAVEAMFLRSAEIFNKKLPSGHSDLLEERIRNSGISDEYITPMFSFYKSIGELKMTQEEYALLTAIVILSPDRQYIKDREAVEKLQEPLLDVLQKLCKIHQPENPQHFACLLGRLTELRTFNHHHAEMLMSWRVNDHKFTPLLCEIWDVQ

Consider `C=CC(=O)OCC(O)COc1ccccc1` (stereo unspecified), for which the concentration at half-maximal activity (AC50) is 38.8 µM (active) in test [1]; 64.3 µM (active) in [3]; 25.2 µM (active) in test [8]; 67.3 µM (active) in test [11]; 27.4 µM (active) in test [12]; 134 µM (active) in test [17]. Moreover, the compound was classed as inactive in [2], in test [4], in [5], in test [6], in test [7] and in [9]. Besides, the compound was classed as inactive in test [10], in test [13], in [14], in test [15], in [16] and in test [18].
On to `O=C(O)CCCCCCCCCCC(=O)O`, for which the outcome in test [1], in test [2], in test [3], in test [4], in test [5] and in [6] was inactive. The result in [7], in test [8], in test [10], in [19], in test [11] and in test [12] was inactive. Besides, the call in [13], in test [14], in test [15], in test [16], in test [17] and in [18] was inactive.
Turning to `CCCCN`, the result in [1], in test [2], in test [3], in test [4], in test [5] and in test [6] was inactive. In addition, the compound was called inactive in test [7], in test [8], in test [9], in test [10], in test [11] and in [12]. The compound was classed as inactive in [14], in test [15], in test [16], in [18] and in test [20].
As for `C=C(C)C(=O)O`, the outcome in test [1], in test [2], in [3], in test [4], in test [5] and in [6] was inactive. Besides, the call in test [7], in [8], in test [9], in test [10], in [11] and in test [12] was inactive. In addition, the compound was classed as inactive in test [13], in [14], in test [15], in [16], in test [17] and in test [18].

The term AC50 denotes the concentration at which the activity in the assay is half-maximal.
